From PubChem BioAssay (NCATS)
A number with no mark means an inactive call. The source made the active and inactive calls. Calls follow the shape of the dose curve; as a rule, active = well fitted curve in the direction sought with a large enough effect; inconclusive = small, poorly fitted or top-dose-only effect, or another doubt; inactive = no such curve, though single readings can be large or run the other way.

molecular target: alpha-glucosidase (Oryza sativa, rice) (UniProt Q653V4); assay: Counterscreen for Glucocerebrosidase Inhibitors: qHTS Assay for Rice alpha-Glucosidase at pH 5.0 (AID 997); details: rice alpha-glucosidase enzyme activity; series mostly up to 76.9 µM; activity change, negative = inhibition: at the top concentration;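 also: 0% = full activity with enzyme and -100% = basal without enzyme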
Text: NIH Chemical Genomics Center [NCGC]
NIH Molecular Libraries Screening Centers Network [MLSCN]
PI Name: Zheng, Wei [NIH]
Alpha-glucosidase is responsible for hydrolysis of terminal, non-reducing 1,4-linked alpha-D-glucose residues with release of alpha-D-glucose. It is a lysosomal hydrolase that is required for the degradation of a small percentage (1-3%) of cellular glycogen in human. Deficiency of this enzyme results in glycogen-storage disease type II (GSDII), also referred to as Pompe disease, an autosomal recessive disorder. Structurally normal glycogen is accumulated in lysosomes and cytoplasm in affected patients, primarily in muscle tissues. Excessive glycogen storage within lysosomes may interrupt normal functioning of other organelles and leads to cellular injury. In turn, this leads to enlargement and dysfunction of the entire organ involved (eg, cardiomyopathy and muscle weakness).
It has reported that the improper folding and trafficking of alpha-glucosidase resulted from the genetic mutations may account for a significant number of Prope patients. […] We optimized this alpha-glucosidase assay in 1536-well plate format for identifying the novel small molecule inhibitors with the structures other than the sugar analogs in order to develop the new pharmacological chaperones.
NCGC Assay Protocol Summary:
This is a fluorogenic enzyme assay with 4-methylumbelliferyl-alpha-D-pyranoside as the substrate and rice alpha-glucosidase as the enzyme preparation. Upon the hydrolysis of this fluorogenic substrate, the resulting product, 1. 4-methyllumbelliferone, can be excited at 365 nm and emits at 440 nm which can be detected by a standard fluorescence plate reader. Data were normalized to the controls for basal activity (without enzyme) and 100% activity (with enzyme). In the AC50 values were determined from concentration-response data modeled with the standard Hill equation.
Assay buffer: 50 mM citric acid, 0.005% Tween-20, pH 5.0. (pH 5.0 is an optimal condition for this enzyme assay)
1536-well assay protocol for the human alpha-glucosidase:
(1) Add 2 ul/well of enzyme (4 nM final)
(2) Add 23 nL compounds in DMSO solution. The final titration was 0.7 nM to 77 uM.
(3) Add 1 ul of substrate (400 uM final)
(4) Incubate at room temperature for 20 min.
(5) Add 2 ul stop solution (1M NaOH and 1M Glycine mixture, pH 10)
(6) Detect the assay plate in a ViewLux plate reader (PerkinElmer) with Ex=365 nm and Em=440nm.
Keywords: Alpha-glucosidase, Prope Disease, pharmacological chaperone, chaperone therapy, high throughput screening, alpha-glucosidase inhibitor, MLSMR, MLSCN, NIH Roadmap, qHTS and NCGC

Row | SMILES | activity change, negative = inhibition | outcome
1 | NNC(=O)c1ccc(O)cc1 | -2.34% | –
2 | Nc1ccc(CCN2CCN(c3cccc(C(F)(F)F)c3)CC2)cc1 | -4.94% | –
3 | CCCN(CCC)CCc1c[nH]c2ccc(C(N)=O)cc12 | 0.0353% | –
4 | O=c1c2ccccc2[se]n1-c1ccccc1 | -2.99% | –
5 | N[C@@H](Cn1oc(=O)[nH]c1=O)C(=O)O | -0.806% | –
6 | CP(=O)(O)C1=CCNCC1 | -1.94% | –
7 | CC(C)(C)c1cc(C=C(C#N)C#N)cc(C(C)(C)C)c1O | -8.24% | –
8 | NCCc1c[nH]c2ccc(C(N)=O)cc12 | -1.96% | –
9 | NC(=O)COc1c(F)cc(SCCNS(=O)(=O)c2ccccc2)cc1F | 2.09% | –
10 | OCc1cnc[nH]1 | -0.944% | –
11 | CC(C)NP(=O)(NC(C)C)OP(=O)(NC(C)C)NC(C)C | -1.57% | –
12 | Clc1cc(I)cc(Cl)c1NC1=NCCN1 | -2.75% | –
13 | CCCn1c(=O)c2[nH]c(C3CCCC3)nc2n(CCCOC(=O)c2ccc(S(=O)(=O)F)cc2)c1=O | -2.85% | –
14 | COc1ccc2c(c1)/C(=C/c1cnc[nH]1)C(=O)N2 | -8.17% | –
15 | Cc1sc2ccccc2c1CC1=NCCN1 | -2.71% | –
16 | CCCN1CCc2cc(O)cc3c2[C@H]1Cc1ccc(O)c(O)c1-3 | -5.7% | –
17 | CN(N=O)c1cc(O)ccc1O | -3.29% | –
18 | NC(=O)CI | -8.69% | –
19 | C[N+]1(C)CCN(c2ccccc2)CC1 | -1.39% | –
20 | N#CCCN | -1.04% | –

Row | SMILES | activity change, negative = inhibition | outcome
21 | COc1ccc2[nH]cc(CCN)c2c1 | -0.793% | –
22 | c1ccc2c(N3CCNCC3)cccc2c1 | -3.37% | –
23 | NCCc1ccc(S(=O)(=O)F)cc1 | 1.71% | –
24 | CCCN(CCC)[C@H]1CCc2c(F)ccc(O)c2C1 | – | inactive
25 | O=[N+]([O-])c1ccc2nc(N3CCNCC3)ccc2c1 | -9.01% | –
26 | COc1ccc2[nH]c3c(c2c1)CCNC3 | -3.93% | –
27 | C[C@@H]1O[C@H](C[N+](C)(C)C)CS1 | -1.86% | –
28 | CN1CCC(c2c[nH]c3ccc(O)cc23)CC1 | 1.78% | –
29 | N#CC(C#N)=Cc1cc(O)c(O)c(O)c1 | 0.466% | –
30 | CN(N=O)c1ccc(O)c(O)c1 | -7.44% | –
31 | CN1CCc2cc(O)cc3c2[C@H]1Cc1ccc(O)c(O)c1-3 | -3.23% | –
32 | c1ccc2c(c1)[I+]c1ccccc1-2 | -0.845% | –
33 | O=C1C=CC(=O)C=C1 | -3.6% | –
34 | CCCN(CCC)[C@@H]1CCc2cccc(O)c2C1 | – | inactive
35 | CN1CCc2cccc(Cl)c2CC1 | -4.19% | –
36 | C[C@@H]1[C@@H]2Cc3ccc(O)cc3[C@@]1(C)CCN2CC1CC1 | -3.2% | –
37 | NCCCP(=O)(O)O | -1.18% | –
38 | C[C@H](N)CN1CCc2ccc(Br)cc21 | -5.46% | –
39 | Cc1[nH]c2ccc(O)cc2c1CCN | -4.96% | –
40 | Cc1c2ccncc2c(C)c2c1[nH]c1ccccc12 | -3.75% | –
